Experimental data as given in PubChem BioAssay AID651718 (The Scripps Research Institute Molecular Screening Center, 2012).
The whole screen tested about 360,000 compounds, of which about 2,700 (0.75%) were called active. This is one part of a sample in which actives are shown more often than they occur. No stated cut-off is given here; in the data, active means inhibition above about 4.5%; inactive means the rest.

tested on: Methionine sulfoxide reductase A (Bos taurus); assay: inhibition of methionine sulfoxide reductase A – biochemical, absorbance, bovine, HTS, primary screen (AID 651718); details: purified bovine MsrA, absorbance read-out; at 15.5 µM; hits give high values;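 further: 0% = vehicle wells with enzyme and 100% = reference inhibitor wells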

| Structure (SMILES) | inhibition |
| --- | --- |
| CN(C)c1nc(N)nc(CSc2ccccn2)n1 | 0.24% (inactive) |
| Cn1c(=NC(=O)c2cnccn2)sc2ccccc21 | 6.75% (active) |
| Cc1[nH]c2ccccc2c1/C=N/NC(=O)CNC(=O)c1ccc2c(c1)OCO2 | 2.56% (inactive) |
| Brc1cc(/C=N/n2cnnc2)oc1Br | 2.05% (inactive) |
| C/C(=N\Nc1nc2ccccc2[nH]1)c1cccs1 | 4.27% (inactive) |
| Cc1ccc(C(=O)N/C(=C/C=C/c2ccccc2)C(=O)NCc2ccco2)cc1 | 3.44% (inactive) |
| CN1C(=O)C2CC(O)C(SC3CC4C(=O)N(C)C(=O)C4CC3O)CC2C1=O (stereo not given) | -0.2% (inactive) |
| COc1ccccc1CC(=O)Nc1ccc(S(=O)(=O)N2CCCC2)cc1 | -0.82% (inactive) |
| Cc1nc(NC(=O)C(C)(C)C)sc1[N+](=O)[O-] | 0.16% (inactive) |
| Nc1[nH]c(C(=O)c2ccccc2)c(-c2ccc(Cl)cc2Cl)c1C(=O)c1ccccc1 | -0.16% (inactive) |
| CCOc1cc(-c2noc(CCC(=O)N3CCOCC3)n2)ccc1OC | -1.14% (inactive) |
| O=C(CCC(=O)N/N=C/c1ccc(Br)o1)N/N=C/c1ccc(Br)o1 | 1% (inactive) |
| COc1ccc(CN2CCC(C)(Oc3cccc(F)c3)C2)c2ccccc12 (stereo not given) | 0.31% (inactive) |
| COC(=O)C(C(=O)OC)c1ccccc1NS(=O)(=O)c1cccc2ccccc12 | -0.65% (inactive) |
| COC(=O)[C@]12C[C@H](CC(=O)NCCc3ccccc3OC)C(=O)N(Cc3ccccc3)C1=C[C@H](C(C)C)O[C@@H]2C1CC1 | 0.87% (inactive) |
| CCOc1ccccc1/C=N/NC(=O)CNC(=O)COc1ccccc1 | 0.86% (inactive) |
| CCOc1cc(/C=N/NC(=O)c2cccc(S(=O)(=O)N3CCOCC3)c2)ccc1OCC(=O)N(C)C | 4.25% (inactive) |
| CCCCCCCCN1C(=O)[C@@H](CC(=O)NCc2ccccc2)C[C@@]2(C(=O)OC)C1=C[C@H](C(C)(C)C)O[C@@H]2C | 0.32% (inactive) |
| COC(=O)CN1C(=O)C(O)=C(C(C)=O)C1c1ccc([N+](=O)[O-])cc1 (stereo not given) | 4.6% (active) |
| COc1ccc(-c2cc3ccc(OCc4nn[nH]n4)cc3oc2=O)cc1 | 6.87% (active) |
| Clc1cc(-c2ccc(/C=N/n3cnnc3)o2)ccc1Br | 0.91% (inactive) |
| C#CCN([C@@H](C)C(=O)OCC)S(=O)(=O)c1ccc(Br)cc1F | -0.88% (inactive) |
| COc1ccc(C(=O)CSc2nc(C)cc(C)n2)cc1[N+](=O)[O-] | 11.2% (active) |
| CC(=O)c1ccc(S(=O)(=O)N2CCN(c3nc4c(C)c(C)ccc4cc3C#N)CC2)cc1 | 0.77% (inactive) |
| CC1(C)CC(=O)C/C(=N\NC(=O)c2cccs2)C1 | 0.04% (inactive) |

| Structure (SMILES) | inhibition |
| --- | --- |
| O=C(Cn1nnc(-c2ccccc2)n1)N/N=C/c1ccc(-c2ccc(Cl)cc2)o1 | 1.47% (inactive) |
| CC[C@H](NC(=O)[C@H](Cc1ccccc1)NC(=O)[C@H]1O[C@@H](n2cnc3c(=O)[nH]c(N)nc32)[C@H](O)[C@@H]1O)c1ccccc1 | 0.98% (inactive) |
| Cc1ccc(OCCCC(=O)Nc2ccc(S(=O)(=O)Nc3cc(C)nc(C)n3)cc2)cc1 | 0.56% (inactive) |
| Cc1sc2c(c1C)c(=O)n(-c1ccccc1)c1nncn21 | 0.74% (inactive) |
| COc1ccccc1CNS(=O)(=O)c1cc2c3c(c1)CCC(=O)N3CCC2 | 0.88% (inactive) |
| COc1ccc(C2/C(=C(/O)c3ccccc3)C(=O)C(=O)N2C)c(OC)c1 (stereo not given) | 4.89% (active) |
| COc1ccc2[nH]c(=O)c(CNc3ccc(C)c(C)c3)cc2c1 | 1% (inactive) |
| CNC(=O)/C(=C\C=C\c1ccccc1)NC(=O)c1ccc([N+](=O)[O-])cc1 | 5.69% (active) |
| CC(Nc1ccc([N+](=O)[O-])cc1[N+](=O)[O-])c1ccccc1 (stereo not given) | 35.6% (active) |
| COc1cccc(NC(=O)N(C)C[C@@H]2OCc3cn(nn3)CCCC(=O)N([C@@H](C)CO)C[C@H]2C)c1 | 0.43% (inactive) |
| CC1CC(c2ccccc2)n2nc(NC(=O)c3cccs3)nc2N1 (stereo not given) | -0.81% (inactive) |
| Cc1nc2ccccc2n1CC(=O)N/N=C/c1cccs1 | 0.96% (inactive) |
| Cc1ccc(Nc2ccc(C(N)=O)cc2[N+](=O)[O-])cc1 | 11.1% (active) |
| NC(=O)c1ccc(Nc2ccc3c(c2)CCC3)c([N+](=O)[O-])c1 | 13.9% (active) |
| CC(=O)Nc1ccc(S(=O)(=O)Oc2ccc(/C=N/N=C3/NC(=O)C(CC(=O)O)S3)cc2)cc1 (stereo not given) | 5.33% (active) |
| CCOC(=O)C1=CCC2C(=O)N(Cc3ccccc3)C(=O)C12 (stereo not given) | -0.57% (inactive) |
| COc1cc(/C=N/NC(=S)Nc2cccnc2)cc(OC)c1O | 4.5% (inactive) |
| C[C@@H]1CN([C@H](C)CO)C(=O)CCCn2cc(nn2)CO[C@H]1CN(C)C(=O)Nc1ccc(N2CCCCC2)cc1 | 0.88% (inactive) |
| O=C(N/N=C/c1ccc(O)c(O)c1)C1c2ccccc2Oc2ccccc21 | 0.85% (inactive) |
| O=C(CNC(=O)C(c1ccccc1)c1ccccc1)N/N=C\c1ccc2c(c1)OCO2 | 1.12% (inactive) |
| C[N+](C)(C)CCOP(=O)([O-])OC[C@H](O)CO | 0.34% (inactive) |
| O=S1(=O)c2c(cccc2N2CCCC2)O[C@H](COCc2ccccc2)CN1C1CC1 | 0.28% (inactive) |
| O=c1[nH]c2ccc(S(=O)(=O)N3CCCC3)cc2[nH]1 | -0.78% (inactive) |
| Cc1ccc(C(=O)N/N=C/c2sc(=O)n(Cc3cccc(C(=O)O)c3)c2Cl)cc1 | 6.02% (active) |
| CC(=NNC(=O)c1ccncc1)c1ccc(Cl)c(Cl)c1 | -0.76% (inactive) |
